Results reported in publication PMC11006913.

Assays:
Experiment in all cases: PBM; 200 nM protein, PBS
Conditions in all cases: dsDNA, one strand shown
HOXA4 [1] = biological target: HOXA4 (Homo sapiens, UniProt Q00056 201-287, W262R)
HOXA4 [2] = biological target: HOXA4 (Homo sapiens, UniProt Q00056 201-287, R217L)
HOXA4 [3] = biological target: HOXA4 (Homo sapiens, UniProt Q00056 201-287)
HOXA4 [4] = biological target: HOXA4 (Homo sapiens, UniProt Q00056 201-287, W262F)
ALX3 [5] = biological target: ALX3 (Homo sapiens, UniProt O95076 139-225, N203Q)
ALX3 [6] = biological target: ALX3 (Homo sapiens, UniProt O95076 139-225)
PROP1 [7] = biological target: PROP1 (Homo sapiens, UniProt O75360 56-141)
PROP1 [8] = biological target: PROP1 (Homo sapiens, UniProt O75360 56-141, R99H)
ALX3 [9] = biological target: ALX3 (Homo sapiens, UniProt O95076 139-225, L168Q)
ALX3 [10] = biological target: ALX3 (Homo sapiens, UniProt O95076 139-225, L168V)
PROP1 [11] = biological target: PROP1 (Homo sapiens, UniProt O75360 56-141, F88S)
ALX3 [12] = biological target: ALX3 (Homo sapiens, UniProt O95076 139-225, N203S)
ALX4 = ALX4 (Homo sapiens, UniProt Q9H161 200-286, Q225E)
HOXD13 [13] = biological target: HOXD13 (Homo sapiens, UniProt P35453 263-343, T313R)
HOXD13 [14] = biological target: HOXD13 (Homo sapiens, UniProt P35453 263-343)
HOXD13 [15] = biological target: HOXD13 (Homo sapiens, UniProt P35453 263-343, T313A)
HOXC9 = HOXC9 (Homo sapiens, UniProt P31274 178-260, R222W)
HOXA2 [16] = biological target: HOXA2 (Homo sapiens, UniProt O43364 129-215, R185T)
HOXA2 [17] = biological target: HOXA2 (Homo sapiens, UniProt O43364 129-215, R185K)
VAX1 [18] = biological target: VAX1 (Homo sapiens, UniProt Q5SQQ9 86-172)
VAX1 [19] = biological target: VAX1 (Homo sapiens, UniProt Q5SQQ9 86-172, T142I)
HOXA2 [20] = biological target: HOXA2 (Homo sapiens, UniProt O43364 129-215, Y150S)
HOXA2 [21] = biological target: HOXA2 (Homo sapiens, UniProt O43364 129-215)
VAX1 [22] = biological target: VAX1 (Homo sapiens, UniProt Q5SQQ9 86-172, K157R)
ALX1 [23] = biological target: ALX1 (Homo sapiens, UniProt Q15699 118-204, L144V)
ALX1 [24] = biological target: ALX1 (Homo sapiens, UniProt Q15699 118-204, L144R)
ALX1 [25] = biological target: ALX1 (Homo sapiens, UniProt Q15699 118-204)
Sequence of ALX1 (Homo sapiens, UniProt Q15699 118-204) (Q15699 118-204): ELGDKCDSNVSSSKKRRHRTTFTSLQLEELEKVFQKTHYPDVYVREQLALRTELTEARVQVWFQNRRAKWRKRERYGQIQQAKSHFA

Sequence of HOXA4 (Homo sapiens, UniProt Q00056 201-287) (Q00056 201-287): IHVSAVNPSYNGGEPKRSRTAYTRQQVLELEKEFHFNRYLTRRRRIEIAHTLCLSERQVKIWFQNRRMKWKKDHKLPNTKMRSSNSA
Sequence of HOXA2 (Homo sapiens, UniProt O43364 129-215, R185K) (O43364 129-215 R185K): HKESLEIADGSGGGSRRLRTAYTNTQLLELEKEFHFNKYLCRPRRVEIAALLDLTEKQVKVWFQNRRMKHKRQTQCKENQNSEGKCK
Sequence of HOXA2 (Homo sapiens, UniProt O43364 129-215, Y150S) (O43364 129-215 Y150S): as the sequence (O43364 129-215 R185K) above, with Y22S, K57R counted along it
Sequence of HOXA4 (Homo sapiens, UniProt Q00056 201-287, W262R) (Q00056 201-287 W262R): as the sequence (Q00056 201-287) above, with W62R counted along it
Sequence of HOXA2 (Homo sapiens, UniProt O43364 129-215) (O43364 129-215): as the sequence (O43364 129-215 R185K) above, with K57R counted along it
Sequence of HOXA2 (Homo sapiens, UniProt O43364 129-215, R185T) (O43364 129-215 R185T): as the sequence (O43364 129-215 R185K) above, with K57T counted along it
Sequence of ALX3 (Homo sapiens, UniProt O95076 139-225, N203S) (O95076 139-225 N203S): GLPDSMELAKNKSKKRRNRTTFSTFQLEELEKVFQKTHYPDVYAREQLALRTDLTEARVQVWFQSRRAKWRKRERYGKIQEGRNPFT
Sequence of HOXA4 (Homo sapiens, UniProt Q00056 201-287, R217L) (Q00056 201-287 R217L): as the sequence (Q00056 201-287) above, with R17L counted along it
Sequence of HOXA4 (Homo sapiens, UniProt Q00056 201-287, W262F) (Q00056 201-287 W262F): as the sequence (Q00056 201-287) above, with W62F counted along it
Sequence of ALX3 (Homo sapiens, UniProt O95076 139-225, N203Q) (O95076 139-225 N203Q): as the sequence (O95076 139-225 N203S) above, with S65Q counted along it
Sequence of PROP1 (Homo sapiens, UniProt O75360 56-141, R99H) (O75360 56-141 R99H): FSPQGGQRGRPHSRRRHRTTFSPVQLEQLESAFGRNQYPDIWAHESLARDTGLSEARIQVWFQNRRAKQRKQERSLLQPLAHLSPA
Sequence of VAX1 (Homo sapiens, UniProt Q5SQQ9 86-172) (Q5SQQ9 86-172): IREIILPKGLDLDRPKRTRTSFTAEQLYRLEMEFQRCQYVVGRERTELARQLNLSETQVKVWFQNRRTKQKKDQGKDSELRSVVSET
Sequence of PROP1 (Homo sapiens, UniProt O75360 56-141, F88S) (O75360 56-141 F88S): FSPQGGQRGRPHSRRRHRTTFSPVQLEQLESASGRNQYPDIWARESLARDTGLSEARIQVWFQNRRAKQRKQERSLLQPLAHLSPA
Sequence of ALX3 (Homo sapiens, UniProt O95076 139-225) (O95076 139-225): as the sequence (O95076 139-225 N203S) above, with S65N counted along it
Sequence of ALX3 (Homo sapiens, UniProt O95076 139-225, L168V) (O95076 139-225 L168V): as the sequence (O95076 139-225 N203S) above, with L30V, S65N counted along it
Sequence of VAX1 (Homo sapiens, UniProt Q5SQQ9 86-172, T142I) (Q5SQQ9 86-172 T142I): as the sequence (Q5SQQ9 86-172) above, with T57I counted along it
Sequence of PROP1 (Homo sapiens, UniProt O75360 56-141) (O75360 56-141): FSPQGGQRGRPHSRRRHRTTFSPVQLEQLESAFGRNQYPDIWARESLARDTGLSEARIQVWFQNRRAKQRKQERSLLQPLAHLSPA
Sequence of ALX3 (Homo sapiens, UniProt O95076 139-225, L168Q) (O95076 139-225 L168Q): as the sequence (O95076 139-225 N203S) above, with L30Q, S65N counted along it
Sequence of VAX1 (Homo sapiens, UniProt Q5SQQ9 86-172, K157R) (Q5SQQ9 86-172 K157R): as the sequence (Q5SQQ9 86-172) above, with K72R counted along it
Sequence of ALX1 (Homo sapiens, UniProt Q15699 118-204, L144V) (Q15699 118-204 L144V): as the sequence (Q15699 118-204) above, with L27V counted along it
Sequence of HOXC9 (P31274 178-260 R222W): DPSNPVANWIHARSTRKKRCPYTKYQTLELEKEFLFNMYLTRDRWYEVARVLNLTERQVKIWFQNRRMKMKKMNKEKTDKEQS
Sequence of HOXD13 (Homo sapiens, UniProt P35453 263-343, T313A) (P35453 263-343 T313A): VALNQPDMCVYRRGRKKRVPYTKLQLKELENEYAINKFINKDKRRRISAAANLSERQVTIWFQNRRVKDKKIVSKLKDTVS
Sequence of ALX4 (Q9H161 200-286 Q225E): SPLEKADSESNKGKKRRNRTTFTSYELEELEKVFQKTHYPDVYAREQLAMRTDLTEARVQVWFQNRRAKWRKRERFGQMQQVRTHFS
Sequence of HOXD13 (Homo sapiens, UniProt P35453 263-343, T313R) (P35453 263-343 T313R): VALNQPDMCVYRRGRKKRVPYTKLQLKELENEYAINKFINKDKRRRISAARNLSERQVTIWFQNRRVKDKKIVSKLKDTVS
Sequence of ALX1 (Homo sapiens, UniProt Q15699 118-204, L144R) (Q15699 118-204 L144R): as the sequence (Q15699 118-204) above, with L27R counted along it
Sequence of HOXD13 (Homo sapiens, UniProt P35453 263-343) (P35453 263-343): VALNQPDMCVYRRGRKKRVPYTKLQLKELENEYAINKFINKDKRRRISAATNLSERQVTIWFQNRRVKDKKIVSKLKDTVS

AGGAGTCC was tested, and the binding signal (HOXA4 [1]) was 9.98 upbm affinity estimate (log intensity, higher = more binding, comparable within an allelic series), the binding signal (HOXA4 [2]) was 9.79 upbm affinity estimate (log intensity, higher = more binding, comparable within an allelic series) and the binding signal (HOXA4 [3]) was 9.77 upbm affinity estimate (log intensity, higher = more binding, comparable within an allelic series). The binding signal (HOXA4 [4]) was 9.94 upbm affinity estimate (log intensity, higher = more binding, comparable within an allelic series).

In the case of CCCAGACC, the binding signal (HOXA4 [1]) is reported as 9.9 upbm affinity estimate (log intensity, higher = more binding, comparable within an allelic series), the binding signal (HOXA4 [2]) is reported as 9.76 upbm affinity estimate (log intensity, higher = more binding, comparable within an allelic series) and the binding signal (ALX3 [5]) is reported as 7.81 upbm affinity estimate (log intensity, higher = more binding, comparable within an allelic series). The binding signal (HOXA4 [3]) was 9.51 upbm affinity estimate (log intensity, higher = more binding, comparable within an allelic series), the binding signal (ALX3 [6]) was 7.71 upbm affinity estimate (log intensity, higher = more binding, comparable within an allelic series) and the binding signal (PROP1 [7]) was 6.45 upbm affinity estimate (log intensity, higher = more binding, comparable within an allelic series). For the same sequence, the binding signal (PROP1 [8]) was 6.71 upbm affinity estimate (log intensity, higher = more binding, comparable within an allelic series), the binding signal (ALX3 [9]) was 7.78 upbm affinity estimate (log intensity, higher = more binding, comparable within an allelic series) and the binding signal (ALX3 [10]) was 7.7 upbm affinity estimate (log intensity, higher = more binding, comparable within an allelic series). The binding signal (PROP1 [11]) was 6.48 upbm affinity estimate (log intensity, higher = more binding, comparable within an allelic series), the binding signal (HOXA4 [4]) was 9.84 upbm affinity estimate (log intensity, higher = more binding, comparable within an allelic series) and the binding signal (ALX3 [12]) was 7.84 upbm affinity estimate (log intensity, higher = more binding, comparable within an allelic series).

With CAATAAAG the binding signal (HOXA4 [1]) was 10.4 upbm affinity estimate (log intensity, higher = more binding, comparable within an allelic series), the binding signal (ALX4) was 10.7 upbm affinity estimate (log intensity, higher = more binding, comparable within an allelic series) and the binding signal (HOXD13 [13]) was 10.8 upbm affinity estimate (log intensity, higher = more binding, comparable within an allelic series). For the same sequence, the binding signal (HOXD13 [14]) was 11.9 upbm affinity estimate (log intensity, higher = more binding, comparable within an allelic series), the binding signal (HOXA4 [3]) was 11.7 upbm affinity estimate (log intensity, higher = more binding, comparable within an allelic series) and the binding signal (HOXD13 [15]) was 11.7 upbm affinity estimate (log intensity, higher = more binding, comparable within an allelic series). The binding signal (HOXC9) was 11.1 upbm affinity estimate (log intensity, higher = more binding, comparable within an allelic series).

With CCTCCAGC the binding signal (HOXA4 [1]) was 9.79 upbm affinity estimate (log intensity, higher = more binding, comparable within an allelic series), the binding signal (HOXA4 [2]) was 9.82 upbm affinity estimate (log intensity, higher = more binding, comparable within an allelic series) and the binding signal (HOXA4 [3]) was 9.83 upbm affinity estimate (log intensity, higher = more binding, comparable within an allelic series). The binding signal (HOXA4 [4]) was 9.76 upbm affinity estimate (log intensity, higher = more binding, comparable within an allelic series).

With ATAATGAG the binding signal (HOXA4 [1]) was 10.5 upbm affinity estimate (log intensity, higher = more binding, comparable within an allelic series), the binding signal (HOXA2 [16]) was 12.5 upbm affinity estimate (log intensity, higher = more binding, comparable within an allelic series) and the binding signal (HOXA4 [2]) was 11.8 upbm affinity estimate (log intensity, higher = more binding, comparable within an allelic series). For the same sequence, the binding signal (HOXA2 [17]) was 13.2 upbm affinity estimate (log intensity, higher = more binding, comparable within an allelic series), the binding signal (HOXA4 [3]) was 13.6 upbm affinity estimate (log intensity, higher = more binding, comparable within an allelic series) and the binding signal (VAX1 [18]) was 12.8 upbm affinity estimate (log intensity, higher = more binding, comparable within an allelic series). For the same sequence, the binding signal (VAX1 [19]) was 12.6 upbm affinity estimate (log intensity, higher = more binding, comparable within an allelic series), the binding signal (HOXA2 [20]) was 10.8 upbm affinity estimate (log intensity, higher = more binding, comparable within an allelic series) and the binding signal (HOXA4 [4]) was 11.2 upbm affinity estimate (log intensity, higher = more binding, comparable within an allelic series). For the same sequence, the binding signal (HOXA2 [21]) was 12.3 upbm affinity estimate (log intensity, higher = more binding, comparable within an allelic series) and the binding signal (VAX1 [22]) was 12.5 upbm affinity estimate (log intensity, higher = more binding, comparable within an allelic series).

With CGAGGGCG the binding signal (HOXA4 [1]) was 9.7 upbm affinity estimate (log intensity, higher = more binding, comparable within an allelic series), the binding signal (HOXA4 [2]) was 9.75 upbm affinity estimate (log intensity, higher = more binding, comparable within an allelic series) and the binding signal (ALX3 [5]) was 7.74 upbm affinity estimate (log intensity, higher = more binding, comparable within an allelic series). The binding signal (HOXA4 [3]) was 9.8 upbm affinity estimate (log intensity, higher = more binding, comparable within an allelic series), the binding signal (ALX3 [6]) was 7.69 upbm affinity estimate (log intensity, higher = more binding, comparable within an allelic series) and the binding signal (ALX3 [9]) was 7.78 upbm affinity estimate (log intensity, higher = more binding, comparable within an allelic series). The binding signal (ALX3 [10]) was 7.76 upbm affinity estimate (log intensity, higher = more binding, comparable within an allelic series), the binding signal (HOXA4 [4]) was 9.89 upbm affinity estimate (log intensity, higher = more binding, comparable within an allelic series) and the binding signal (ALX3 [12]) was 7.73 upbm affinity estimate (log intensity, higher = more binding, comparable within an allelic series).

With TAATGAGA the binding signal (HOXA4 [1]) was 10.5 upbm affinity estimate (log intensity, higher = more binding, comparable within an allelic series), the binding signal (HOXA2 [16]) was 12.9 upbm affinity estimate (log intensity, higher = more binding, comparable within an allelic series) and the binding signal (HOXA4 [2]) was 11.8 upbm affinity estimate (log intensity, higher = more binding, comparable within an allelic series). The binding signal (HOXA2 [17]) was 13.3 upbm affinity estimate (log intensity, higher = more binding, comparable within an allelic series), the binding signal (HOXA4 [3]) was 13.6 upbm affinity estimate (log intensity, higher = more binding, comparable within an allelic series) and the binding signal (VAX1 [18]) was 13.2 upbm affinity estimate (log intensity, higher = more binding, comparable within an allelic series). For the same sequence, the binding signal (VAX1 [19]) was 12.7 upbm affinity estimate (log intensity, higher = more binding, comparable within an allelic series), the binding signal (HOXA2 [20]) was 10.8 upbm affinity estimate (log intensity, higher = more binding, comparable within an allelic series) and the binding signal (HOXA4 [4]) was 11.5 upbm affinity estimate (log intensity, higher = more binding, comparable within an allelic series). The binding signal (HOXA2 [21]) was 12.5 upbm affinity estimate (log intensity, higher = more binding, comparable within an allelic series) and the binding signal (VAX1 [22]) was 12.8 upbm affinity estimate (log intensity, higher = more binding, comparable within an allelic series).

In the case of GACTCCGC, the binding signal (HOXA4 [1]) is reported as 9.83 upbm affinity estimate (log intensity, higher = more binding, comparable within an allelic series), the binding signal (HOXA4 [2]) is reported as 9.81 upbm affinity estimate (log intensity, higher = more binding, comparable within an allelic series) and the binding signal (ALX1 [23]) is reported as 6.29 upbm affinity estimate (log intensity, higher = more binding, comparable within an allelic series). The binding signal (ALX1 [24]) was 6.35 upbm affinity estimate (log intensity, higher = more binding, comparable within an allelic series), the binding signal (HOXA4 [3]) was 9.59 upbm affinity estimate (log intensity, higher = more binding, comparable within an allelic series) and the binding signal (ALX1 [25]) was 6.25 upbm affinity estimate (log intensity, higher = more binding, comparable within an allelic series). For the same sequence, the binding signal (HOXA4 [4]) was 9.87 upbm affinity estimate (log intensity, higher = more binding, comparable within an allelic series).

AACTAATA was tested, and the binding signal (HOXA4 [1]) was 10.5 upbm affinity estimate (log intensity, higher = more binding, comparable within an allelic series), the binding signal (HOXA4 [2]) was 11.2 upbm affinity estimate (log intensity, higher = more binding, comparable within an allelic series) and the binding signal (ALX3 [5]) was 8.57 upbm affinity estimate (log intensity, higher = more binding, comparable within an allelic series). The binding signal (HOXA4 [3]) was 12.5 upbm affinity estimate (log intensity, higher = more binding, comparable within an allelic series), the binding signal (HOXA4 [4]) was 11 upbm affinity estimate (log intensity, higher = more binding, comparable within an allelic series) and the binding signal (ALX3 [12]) was 8.65 upbm affinity estimate (log intensity, higher = more binding, comparable within an allelic series).

For CATCCCCC, the binding signal (HOXA4 [1]) was 9.63 upbm affinity estimate (log intensity, higher = more binding, comparable within an allelic series), the binding signal (HOXA4 [2]) was 9.8 upbm affinity estimate (log intensity, higher = more binding, comparable within an allelic series) and the binding signal (HOXA4 [3]) was 9.66 upbm affinity estimate (log intensity, higher = more binding, comparable within an allelic series). The binding signal (PROP1 [7]) was 6.77 upbm affinity estimate (log intensity, higher = more binding, comparable within an allelic series), the binding signal (PROP1 [8]) was 6.66 upbm affinity estimate (log intensity, higher = more binding, comparable within an allelic series) and the binding signal (PROP1 [11]) was 6.11 upbm affinity estimate (log intensity, higher = more binding, comparable within an allelic series). The binding signal (HOXA4 [4]) was 9.58 upbm affinity estimate (log intensity, higher = more binding, comparable within an allelic series).

For AGGGCTCC, the binding signal (HOXA4 [1]) was 9.75 upbm affinity estimate (log intensity, higher = more binding, comparable within an allelic series), the binding signal (HOXA2 [16]) was 7.29 upbm affinity estimate (log intensity, higher = more binding, comparable within an allelic series) and the binding signal (HOXA4 [2]) was 9.79 upbm affinity estimate (log intensity, higher = more binding, comparable within an allelic series). The binding signal (HOXA2 [17]) was 10.4 upbm affinity estimate (log intensity, higher = more binding, comparable within an allelic series), the binding signal (HOXA4 [3]) was 9.81 upbm affinity estimate (log intensity, higher = more binding, comparable within an allelic series) and the binding signal (HOXA2 [20]) was 10.3 upbm affinity estimate (log intensity, higher = more binding, comparable within an allelic series). The binding signal (HOXA4 [4]) was 9.81 upbm affinity estimate (log intensity, higher = more binding, comparable within an allelic series) and the binding signal (HOXA2 [21]) was 7.22 upbm affinity estimate (log intensity, higher = more binding, comparable within an allelic series).
